We go through 26 compounds from PubChem BioAssay (NCI).

The panel holds about 83,000 compounds, 20% with a hit somewhere; the sample as a whole holds those more often.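 Growth was measured after 48 h exposure to one concentration of compound in 96-well plates. Values under 10 count as active.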 Active and inactive are the calls of the source.

This assay deals with HL-60(TB) leukemia. Kind of assay: NCI-60 one-dose screen, 48 h (100 = growth as untreated, 0 = no growth, -100 = all killed). To be noted: 10 µM unless noted.
Regarding `C=CC(=O)N1CCC=C(c2cc3c(N[C@H](C)c4ccccc4)ncnc3[nH]2)C1`, the growth is 72.4% (inactive).

Regarding `O=S(=O)(NC1CC2CCC1C2)c1ccc2c(c1)C(=NO)c1cc(S(=O)(=O)NC3CC4CCC3C4)ccc1-2` (stereo unspecified), the growth was -29.7% (active).

As to `O=C(Nc1cccc(Cl)c1)Nc1nc2ccc([N+](=O)[O-])cc2o1`, the growth is 0.103% (active).

Take `Fc1ccc(-c2nc(C(Cl)Cl)nc3cc(-c4ccccc4)nn23)cc1`: the growth was -8.76% (active).

As to `N#Cc1c(-c2ccc(F)cc2)nc2c(C#N)c(Nc3ccccc3)nn2c1N`, the growth is 104% (inactive).

As to `Nc1nc(Nc2ccccc2SSc2ccccc2Nc2nc(N)nc(-c3ccccc3)n2)nc(-c2ccccc2)n1`, the growth is 62.1% (inactive).

As for `C#Cc1nc(C2=C(C)C(OC(=O)CCC(=O)O)CC2)cs1` (stereo unspecified), the growth is 101% (inactive).

`CN(C)CCCOc1c2ccc(Cl)cc2nc2c1oc1ccccc12`: the growth is -19.3% (active).

Take `N#CC1=C2NCCCNc3oc(nc3C#N)Cc3ccccc3CC(=N1)O2`: the growth is 62.9% (inactive).

Turning to `O=C(COc1ccc(/C=C2\SC(=O)NC2=O)cc1)Nc1ccc(C(=O)/C=C/c2cc3ccccc3nc2Cl)cc1`, the growth was 79.6% (inactive).

Regarding `COc1ccccc1/C=C/C(=O)c1nnn(-c2ccc(F)cc2)c1C`, the growth is 31.9% (inactive).

For `C=C(C)[C@@H]1CC[C@]2(COS(C)(=O)=O)CC[C@]3(C)[C@H](CC[C@@H]4[C@@]5(C)CCCNC(C)(C)[C@@H]5CC[C@]43C)[C@@H]12`, the growth was 34.1% (inactive).

Turning to `O=C(CSc1nnc(-c2cccs2)n1-c1ccccc1)Nc1ccccc1F`, the growth was 66.3% (inactive).

Take `CC(O)c1cc2ccccc2c(=O)o1` (stereo unspecified): the growth was 102% (inactive).

Regarding `N#Cc1c(Nc2ccccc2)nn2c(-c3ccc([N+](=O)[O-])cc3)ccnc12`, the growth is 93.9% (inactive).

For the compound `O=C(/C=C/c1cccc(F)c1)c1cccc(OCCCCOc2cccc(C(=O)/C=C/c3cccc(F)c3)c2)c1`, the growth is 101% (inactive).

As for `C#CCC#CCN1CCC[C@H]1C(=O)NCC(=O)OC`, the growth was 105% (inactive).

Regarding `O=C1CSC(c2cn(-c3ccccc3)nc2-c2ccc(Cl)cc2)N1c1ccccc1` (stereo unspecified), the growth is 117% (inactive).

With `NC(N)=Nc1ccc(Oc2cccc(NC(N)=Nc3ccc(Br)c(C(F)(F)F)c3)c2)cc1`, the growth is 17.6% (inactive).

Consider `CN(C)CCCOc1c2ccc(Cl)cc2nc2c1oc1ccc(Cl)cc12`, for which the growth is 18.9% (inactive).

With `COc1ccc(N2CCN(C(=O)CSc3ccc(-c4nc5cc(C)c(C)cc5[nH]4)cn3)CC2)cc1`, the growth is 29.4% (inactive).

In the case of `CCS(=O)(=O)Nc1ccc(C(=O)CC2(O)C(=O)Nc3ccccc32)cc1` (stereo unspecified), the growth is 102% (inactive).

Regarding `COc1ccc(OC)c(-c2nc(SCC(=O)c3ccc(Br)cc3)nc(Nc3ccc(S(N)(=O)=O)cc3)c2C#N)c1`, the growth is 25.9% (inactive).

As for `C=C(C=O)[C@@H]1CC[C@]2(CO)CC[C@]3(C)[C@H](CC[C@@H]4[C@@]5(C)CCCNC(C)(C)[C@@H]5CC[C@]43C)[C@@H]12`, the growth is -10.2% (active).

Turning to `C=CCn1c(SCC(=O)Nc2ccc(OC)cc2)nnc1-c1ccc(Cl)cc1`, the growth was 78% (inactive).

As for `COc1cccc(OC)c1-c1nnn(C)c1C(=S)N1CCN(c2ccc([N+](=O)[O-])cc2Cl)CC1`, the growth is 44.3% (inactive).
